Compound activity from PubChem BioAssay.
SW480 rereplic: inducers of DNA re-replication in SW480 colon cancer cells; SW480 DNA re-replication, Hoechst DNA content imaging, 48 h; Potency, µM (titrated, usually from 46.1 µM), inactives show top-dose re-replication activation, hits mostly activators; hit rate 1.8% among 340,000; AID 624297; note: % of control where 0% means no effect; nearly all actives have a fitted effect of over 55% in size
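Per well, 250 cells were exposed to pinned compound for 48 hr. Nuclear DNA was visualised with Hoechst (40 min, 37 C) and total object intensity recorded by fluorescence scanning.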
KB-3-1 cytotox: KB-3-1 parental cell cytotoxicity; KB-3-1 viability, CellTiter-Glo ATP luminescence, 72 h; Potency, µM (doses to about 46.1 µM), most hits filed as cytotoxic; hit rate 1.4% among 400,000; AID 1347075; note: % is set by controls: 0 for no effect and ±100 for the full control effect; nearly all actives have a fitted effect of over 60% in size
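Multi-concentration cytotoxicity screen in KB-3-1 cells grown in DMEM lacking phenol red with 10% FBS. After 72 h at 37 °C with compound, ATP-dependent luminescence was recorded.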
HT1080-NT tox: kills 2HG-producing HT-1080-NT fibrosarcoma cells | AID 686970 | hit rate 1.6% among 360,000 | HT-1080-NT fibrosarcoma viability, CellTiter-Glo ATP luminescence, 48 h | Potency, µM (titrated, usually from 46.1 µM), for inactives: at the highest dose activity, negative = less viability, usual class: cytotoxic;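 note: NT is the 2HG producing partner of a matched IDH1 knockdown line; 0% = DMSO-treated cells and -100% = media-only wells without cells; nearly all actives have a fitted effect of over 55% in size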
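Read-out is CellTiter-Glo luminescence after 10 minutes at room temperature, following 48 hours' compound treatment of HT-1080-NT cells (750 cells/well, RPMI, 5% FBS, 37 degrees C).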
KB-V1 cytotox: kills drug-selected multidrug resistant KB-V1 cells; Potency, µM (highest dose often 46.1 µM), actives largely listed as cytotoxic; KB-V1 MDR cells viability, CellTiter-Glo, 72 h; hit rate 3.4% among 400,000; note: % is set by controls: 0 for no effect and ±100 for the full control effect; nearly all actives have a fitted effect of over 60% in size
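qHTS viability screen in drug-selected KB-V1 MDR cells: 72 h compound treatment at 37 degrees C, ATP luminescence end point.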
HT1080 IDH1KD tx: HT-1080 IDH1 knockdown cell toxicity (counter line); HT-1080 IDH1 knockdown viability, ATP luminescence, 48 h; hit rate 2% among 360,000; Potency, µM (series often up to 46.1 µM), inactives show at the top dose activity, negative = toxicity, hits mostly cytotoxic;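 note: 0% = DMSO wells and -100% = cell-free medium wells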
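After a 2 h attachment period, IDH1KD HT-1080 cells took pin-transferred compound for 48 h at 37 °C; ATP-based luminescence after 10 min room-temperature reagent incubation reported viability.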
MCF10A rerep: inducers of DNA re-replication in MCF 10A breast cells. MCF 10A DNA re-replication, Hoechst nuclear intensity, 48 h. hit rate 2.9% among 350,000. AID 624296. Potency, µM (titrated, usually from 46.1 µM), for inactives: at the top dose activity, positive = re-replication, actives largely listed as activators; note: % of control where 0% means no effect; nearly all actives have a fitted effect of over 50% in size
Starred values were filed as active, the others as inactive; i = inactive; u = inconclusive; x = not tested or not shown. The list is not random: actives were taken first. Their share in the collection is about 7.9%. Calls come from the whole dose curve; as a rule, active = well fitted curve in the direction sought with a large enough effect; inconclusive = small, poorly fitted or top-dose-only effect, or another doubt; inactive = no such curve, though single readings can be large; an effect the other way counts as inactive or inconclusive. Potency is the fitted concentration of half-maximal effect.

SMILES	SW480 rereplic	KB-3-1 cytotox	HT1080-NT tox	KB-V1 cytotox	HT1080 IDH1KD tx	MCF10A rerep
CCN(CC)c1ccc(/C=N/NC(=O)c2cccc(S(=O)(=O)Nc3ccccc3OC)c2)c(O)c1	u	u	u	i	u	u
CCOc1ccc(NC(=O)N(CCC(C)C)C2CCN(C(C)=O)CC2)cc1	-2%	i	8%	18µM*	-1%	-11%
Cc1nnc(N2CCCC(C(=O)NCCc3ccccc3)C2)c2nn(-c3ccccc3)c(C)c12 (centres undefined)	x	i	x	i	x	x
Cc1ccc(CNC(=O)CN2C(=O)COc3ccc(S(=O)(=O)Nc4ccccc4)cc32)cc1	x	i	x	i	x	x
CN(C)/C=N/C1=C(C#N)C(c2cccs2)c2ccc3ccccc3c2O1 (centres undefined)	5.2µM*	2.6µM*	7.3µM*	5.8µM*	7.3µM*	u
CN1CCN(C2Cc3ccc(F)cc3Sc3cc(F)c(Cl)cc32)CC1 (centres undefined)	u	u	26µM*	i	u	u
CC(C)CNC(=S)NNC(=O)c1csc2c1CCC(C)C2 (centres undefined)	-5%	i	u	7.3µM*	u	19%
O=C(Oc1cccc2cccnc12)c1cccs1	u	u	15µM*	12µM*	6.5µM*	5.2µM*
Cc1ccc(S(=O)(=O)N2CCN(c3nc(-c4cccs4)nc4nc[nH]c34)CC2)cc1	x	x	-20%	x	-9%	x
Cc1ccc(CSc2nnc(-n3c(=O)c(C#N)cc4c(=O)n5cc(C)ccc5nc43)s2)cc1	x	i	x	i	x	x
Nc1nc(CCl)nc(Nc2ccccc2)n1	6.5µM*	u	3.3µM*	u	u	u
CCOC(=O)c1cccc(NC(=O)N2CC=C(c3c[nH]c4ccccc34)CC2)c1	x	i	x	i	x	x
CCCCC(O)(c1ccc(CC)cc1)C(CN1CCOCC1)c1ccccc1 (centres undefined)	u	16µM*	u	i	u	u
O=C(Nc1c(C(=O)NCc2ccco2)cnn1-c1ccccc1)c1cccc(F)c1	-2%	i	-1%	9.2µM*	3%	0%
COc1cc(C(=O)NCc2ccc(C)cc2)ccc1OCc1c(C)noc1C	0%	i	3%	i	-3%	1%
COC(=O)C[C@H]1C=C[C@@H](NC(=O)NC2CCCCC2)[C@@H](CO)O1	x	i	19%	i	6%	x
CCOC(=O)C1=C[C@@H](C(C)(C)C)N(S(=O)(=O)c2ccc(C)cc2)[C@H]1c1cccc(Cl)c1	x	u	u	i	18µM*	x
COc1cc(-c2ccc(N3C(c4ccsc4)=Cc4ccccc4C3CC(C)=O)cc2)cc(OC)c1OC (centres undefined)	x	i	0%	i	12%	x
COC(=O)CNC(c1ccccc1)c1cc(Br)ccc1NC(=O)c1ccc(Cl)cc1 (centres undefined)	x	i	x	i	x	x
Cc1ccc(NC(=O)Nc2ccc(F)c(Cl)c2)cc1	-3%	i	0%	i	-4%	1%
CCOC(=O)c1cnc2ccc(OC)cc2c1NCc1ccccc1	-7%	i	0%	3.7µM*	-4%	11%
O=C(Nc1ccc(Cl)c([N+](=O)[O-])c1)c1ccc(NCCCN2CCOCC2)c([N+](=O)[O-])c1	2.9µM*	i	-1%	4.6µM*	0%	u
Cc1ccc(C)c(S(=O)(=O)N2CCCC2CNC(=O)C(=O)NCc2ccccn2)c1 (centres undefined)	18µM*	i	9%	i	-6%	-21%
COc1ccc(OC)c(CN2C(=O)CSCC2(C)C(=O)NCc2ccccc2)c1 (centres undefined)	x	i	6%	i	-8%	x
Cc1ccc(C)c(NS(=O)(=O)c2cc(C(=O)Nc3ccccc3-c3ccccc3)ccc2C)c1	17%	u	u	4.6µM*	u	19%
CCC(C)NC(=O)c1sc2nc(C)c(C(=O)Nc3ccc(C)cc3C)c(-c3ccccc3Cl)c2c1N (centres undefined)	x	i	x	i	x	x
CN(C)c1ccc(C(=O)C(O)c2ccccc2)cc1 (centres undefined)	-1%	i	5%	i	3%	1%
